Screening results (PubChem)
HP1b chromo inh – inhibitors of HP1-beta chromodomain binding to methylated histone tails | Potency, µM (series often up to 114 µM), for inactives: at the top dose activity change, negative = inhibition, hits mostly inhibitors | AlphaScreen HP1-beta / biotin-H3K9me3 peptide binding | hit rate 0.56% among 390,000 | P83916; note: nearly all actives have a fitted effect of over 70% in size
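AlphaScreen: HP1-beta (50 nM) preformed 30 min with biotin-H3(1-18)K9me3 peptide (50 nM) in PBS pH 7.4, 0.01% Tween-20. Compound added for 30 min at RT, then streptavidin donor/nickel chelate acceptor beads (10 ug/mL) for 30 min.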
Sfp inh – blocks B. subtilis Sfp PPTase activity; Q9F4F7; Biochemical Sfp PPTase activity, qHTS; Potency, µM, without a hit: largest response in the series, negative = inhibition, hits mostly inhibitors; hit rate 3.5% among 310,000; AID 1490;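 note: the enzyme is Sfp with the accession as filed and its product quenches rhodamine fluorescence; 0% = enzyme reaction without inhibitor and -100% = no enzyme wells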
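With Hepes-Na pH 7.6 buffer containing 10 mM MgCl2, Sfp (15 nM) modified BHQ-2-YbbR (12.5 uM) using rhodamine-CoA (5 uM). Two reads 30 minutes apart at 525/598 nm yielded each well's rate.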
JMJD2A Tudor inh – JMJD2A Tudor domain (human) inhibition. Potency, µM (titrated, usually from 114 µM), for the others: top-dose activity change, negative = inhibition, most hits filed as inhibitors. hit rate 4.4% among 390,000. O75164. AlphaScreen JMJD2A-Tudor / H3K4me3 peptide binding; note: % is set by controls: 0 for no effect and ±100 for the full control effect; nearly all actives have a fitted effect of over 50% in size
G9a block – inhibitors of human histone lysine methyltransferase G9a; Q96KQ7; G9a H3K9 monomethylation, AlphaScreen, 2 h; Potency, µM (titrated, usually from 102 µM), inactives show top-dose activity, negative = inhibition, hits mostly inhibitors; hit rate 8.8% among 350,000; note: % is set by controls: 0 for no effect and ±100 for the full control effect; nearly all actives have a fitted effect of over 75% in size
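Quantitative HTS format: methyltransferase activity on a biotin-tagged H3K9 peptide is measured by AlphaScreen, using a rabbit anti-monomethyl-H3K9 antibody with streptavidin donor and anti-IgG acceptor beads. Final levels are 20 nM enzyme, 500 nM peptide, 20 uM SAM; 2 h RT.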
BAZ2B block – BAZ2B (human) inhibition; Q9UIF8; AlphaScreen BAZ2B-H3K14Ac peptide displacement; Potency, µM (top dose mostly 114 µM), without a hit: top-dose activity change, negative = inhibition, hits mostly inhibitors; hit rate 4.4% among 360,000; AID 504333; note: % is set by controls: 0 for no effect and ±100 for the full control effect; nearly all actives have a fitted effect of over 60% in size
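Compounds, titrated to a top concentration of 110 uM, were incubated 30 min at room temperature with preformed BAZ2B/acetyl-K14 H3 peptide complex (50 nM each). Proximity signal was measured by AlphaScreen after 20 min with beads.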
L3MBTL1 inh – blocks human L3MBTL1. Potency, µM (highest dose often 57.1 µM), for the others: at the highest dose activity, negative = inhibition, hits mostly inhibitors. AlphaScreen L3MBTL1–H3K9me1 peptide binding. Q9Y468. hit rate 0.66% among 230,000; note: % is set by controls: 0 for no effect and ±100 for the full control effect; nearly all actives have a fitted effect of over 60% in size
Target sequence (Q9Y468 whole entry, looked up): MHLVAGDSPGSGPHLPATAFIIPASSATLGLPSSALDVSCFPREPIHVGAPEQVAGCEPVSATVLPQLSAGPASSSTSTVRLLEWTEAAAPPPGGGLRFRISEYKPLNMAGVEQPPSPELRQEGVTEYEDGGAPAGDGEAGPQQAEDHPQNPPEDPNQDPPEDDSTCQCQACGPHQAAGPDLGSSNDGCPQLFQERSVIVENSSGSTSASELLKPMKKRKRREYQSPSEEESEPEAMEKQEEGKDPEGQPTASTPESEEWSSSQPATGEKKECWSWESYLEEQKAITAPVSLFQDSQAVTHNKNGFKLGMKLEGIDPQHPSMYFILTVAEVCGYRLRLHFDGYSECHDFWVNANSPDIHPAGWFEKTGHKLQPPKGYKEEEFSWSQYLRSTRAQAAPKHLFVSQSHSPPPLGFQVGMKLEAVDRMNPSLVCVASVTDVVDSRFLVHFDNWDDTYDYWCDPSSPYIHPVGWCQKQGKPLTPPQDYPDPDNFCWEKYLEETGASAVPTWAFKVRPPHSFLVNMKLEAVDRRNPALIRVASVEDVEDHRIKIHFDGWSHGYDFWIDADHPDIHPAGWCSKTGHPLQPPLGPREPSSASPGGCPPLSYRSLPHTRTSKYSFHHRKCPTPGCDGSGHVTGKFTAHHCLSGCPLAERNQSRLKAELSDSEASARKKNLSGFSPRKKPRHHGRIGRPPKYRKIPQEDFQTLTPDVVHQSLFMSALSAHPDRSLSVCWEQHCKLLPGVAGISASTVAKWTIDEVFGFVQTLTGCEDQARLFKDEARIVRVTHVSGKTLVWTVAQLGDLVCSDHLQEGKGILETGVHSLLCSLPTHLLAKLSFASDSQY
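AlphaScreen proximity signal between nickel-chelate acceptor and streptavidin donor beads (final 10 ug/mL) reports binding of 50 nM L3MBTL1 to 75 nM biotin-H3 K9me1 peptide; complex incubated with compounds 30 min at room temperature; cefsulodin titration as control.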
An asterisk follows results filed as active; ? = inconclusive; / = not tested or not shown; ! = not confirmed by another sample; [ ] = another dose, or the depositor's remark. An excerpt weighted towards active compounds, which were near 12% of everything screened. Calls come from the whole dose curve; as a rule, active = well fitted curve in the direction sought with a large enough effect; inconclusive = small, poorly fitted or top-dose-only effect, or another doubt; inactive = no such curve, though single readings can be large; an effect the other way counts as inactive or inconclusive. Potency is the fitted concentration of half-maximal effect.

SMILES	HP1b chromo inh	Sfp inh	JMJD2A Tudor inh	G9a block	BAZ2B block	L3MBTL1 inh
Cc1cc2oc(=O)c3c(c2cc1OCc1nn[nH]n1)CCCC3	24%	21%	-14%	71µM*	?	-6%
COc1ccc(C(CCNCc2ccc(F)cc2)c2ccc(F)cc2)cc1 (configuration not stated)	76%	56µM*	9%	?	1%	4%
COc1ccc(CC(=O)N2CCc3cc(OC)c(OC)cc3C2COc2ccc(OC)cc2)cc1 (configuration not stated)	13%	/	?	?	-39%	/
Cc1ccc(NC(=O)C(=O)NCC(c2cccnc2)N2CCN(C)CC2)cc1C (configuration not stated)	23%	/	-12%	-22%[59 µM]	-16%	/
Cc1cccc(NC(=O)CN2C(=S)NC(C)(C)CC2C)c1 (configuration not stated)	-1%	-11%	-10%	20µM*	2%	10%
O=C(Nc1sc2c(c1C(=O)O)CCC2)C(=O)N1CCOCC1	-22%	79µM*	?	40µM*	50µM*	/
COc1ccc(NC(=O)Cn2c(=O)oc3cc(S(=O)(=O)N4CCC(C)CC4)ccc32)c(OC)c1	36%	/	?	1%[59 µM]	-16%	/
O=C(CSc1nnc(CN2CCOCC2)n1-c1ccccc1)N1CCc2ccccc21	26%	11%	-2%	-39%[12.7 µM]	-5%	/
CSc1nsc(SC)c1NC(=O)Nc1ccccn1	32%	8%	-6%	?	-2%	-1%
O=C(O)CCCCCNC(=O)C(=O)C1C(=O)Nc2ccccc21 (configuration not stated)	61%	-5%	-4%[11.4 µM]	25µM*	?	5%
COc1ccc(OC)c(CNC(=O)C2CCN(S(=O)(=O)c3cn(C)cn3)CC2)c1	4%	/	-8%	-15%[12.7 µM]	-37%	/
O=C(O)/C=C/C(=O)Nc1ccccc1SC(F)(F)C(F)(F)C(F)(F)F	28%	?	?	45µM*	-19%	1%
O=C(COc1ccc(Cl)cc1)NNC(=S)NCc1ccccc1	16%	19%	-16%	32µM*	25%	/
CSc1ccc(C(=O)NCC(c2ccco2)N(C)C)cc1[N+](=O)[O-] (configuration not stated)	-27%	7%	-28%	7%	-6%	/
COc1cc(NC(=O)c2cccc(Cl)c2)c(OC)cc1NC(=O)CN1CCOCC1	15%	4%	?	45µM*	?	-5%
COC(=O)c1ccccc1OCCCN(C)C	?	?	89µM*	8.9µM*	79µM*	-5%
C=CCc1ccc(OCCCCNC(C)CC)c(OC)c1 (configuration not stated)	-19%	-9%	14µM*	14µM*	-32%	5%
Cc1n[nH]c(=O)c2c(NC(=O)CSc3ncccn3)oc(C)c12	32%	/	-12%	50µM*	0%	21%
CCC(C)(C)c1ccc(OCCCC[n+]2cccc(C)c2C)c(C(C)(C)CC)c1	27%	45µM*	-14%	/	-12%	2%
COc1ccc(/C=C(\NC(=O)c2ccc([N+](=O)[O-])cc2)C(=O)NCCCn2ccnc2)cc1	25%	18%	-9%	-1%	?	/
Cc1cccc(N(CC(=O)NCCSCc2ccco2)S(=O)(=O)c2ccccc2)c1	9%	56µM*	?	17%[12.7 µM]	?	-12%
CCOC(=O)C1=C[C@]2(CC)CCCN3CCc4c(n1c1ccccc41)[C@@H]32	26%	-26%	-34%	22µM*!	?	-15%
Cc1ccsc1/C=N/Nc1nc(=O)[nH]nc1C	30%	12%	?	4%	32µM*	/
CC(C)CS(=O)(=O)c1oc(-c2ccc(F)cc2)nc1S(=O)(=O)c1ccccc1	52%	/	-11%	?	-3%	/
Cc1ccc(CN2CCN(/N=C/c3cc(Br)cc(Br)c3O)CC2)cc1	?	-9%	?	-12%[59 µM]	-33%	-6%
SMILES	HP1b chromo inh	Sfp inh	JMJD2A Tudor inh	G9a block	BAZ2B block	L3MBTL1 inh
CN(C)CCCN1C(=O)c2cc3ccccc3cc2C1=O	10%	22%	0%	23%	-11%	3%
CCc1cccc(CC)c1NC(=O)CSc1nc2ccc(N3C(=O)C4C(C3=O)[C@H]3C=C[C@@H]4C3)cc2s1 (some centres not stated)	-15%	-5%	-19%	1.4µM*	-35%	3%
O=C(CSc1cn(CCNC(=O)c2c(F)cccc2F)c2ccccc12)Nc1ccc(F)cc1	64%	/	-11%	42%[59 µM]	1%	/
S=c1[nH]nc(-c2ccco2)n1/N=C/c1ccc(Cl)cc1Cl	-21%	-6%	40µM*	?	?	-10%
COc1ccc(CCNC(=O)Cn2c(=O)nc(-c3ccccc3F)c3cc(Cl)ccc32)cc1OC	26%	/	-10%	-1%[59 µM]	-23%	/
COc1cc(NS(=O)(=O)c2ccc3[nH]c4c(c3c2)CCCC4)cc(OC)c1OC	-17%	/	?	?	?	/
Cc1ccc2nc(-c3cccc(-c4nc5ccc(C)cc5o4)n3)oc2c1	?	/	18µM*	/	/	/
Cc1ccc2nc(COc3ccccc3NC(=O)c3ccccc3F)cc(=O)n2c1	29%[57 µM]	/	4%	-7%[59 µM]	6%	/
COc1ccccc1CCNC(=O)C(=O)NCC(c1ccco1)S(=O)(=O)c1ccccc1 (configuration not stated)	14%	/	-6%	5%[59 µM]	-5%	/
CC(C)c1ccc(C2NC(=O)NC3=C2CCc2ccccc23)cc1 (configuration not stated)	21%	-18%	-16%	32µM*	-7%	/
CC(=O)Oc1cccc2c1C(=O)c1c(OC(C)=O)cc(C(=O)O)cc1C2=O	18%	0%	?	3.5µM*	?	-22%
COc1ccc(N2CCN(C(=O)COC(=O)c3ccc(CSC)o3)CC2)cc1	-8%	/	-36%	16µM*	?	-3%
O=C1C2CCCCN2C(=O)N1CCCCN1CCN(c2cccc(Cl)c2)CC1 (configuration not stated)	8%	-1%	-25%	?	-20%	11%
CCc1nnc(NS(=O)(=O)c2ccc(N=Cc3c(C)[nH]n(-c4ccc(C)c(C)c4)c3=O)cc2)s1	-8%	-14%	-31%	-49%	50µM*	-2%
COc1ccc2c(c1O)Cc1ccccc1C2=O	-36%	45µM*	?	?	?	-9%
CCOc1ccccc1OCC(=O)Nc1cc(S(=O)(=O)N2CCCCC2)ccc1OC	13%	/	-4%	7%[0.501 µM]	-5%	6%
